Inconclusive results are not listed. Unless noted, calls come from the whole dose curve; as a rule, active = well fitted curve in either direction with a large enough effect (not every such curve was filed as active); inconclusive = small, poorly fitted or top-dose-only effect, or another doubt; inactive = flat fitted curve, though single readings scatter.
How the values were obtained:
[1] = AP1 Signaling Pathway (AID 357); conditions: ME-180 AP-1-bla reporter, EGF-induced, beta-lactamase ratio, 5 h; at 17.2 µM (top of the series) unless noted; note: % is set by controls: 0 for no effect and ±100 for the full control effect
In short: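 ME-180 cells with beta-lactamase reporter under AP-1 response element, stimulated with EC50 EGF; compounds tested in titration series, 5 h at 37 °C. CCF4 substrate added 2.5 h at room temperature; 460/530 nm emission ratio gave %activity and AC50.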

[2] = Stat Signaling Pathway (AID 446); conditions: ME-180 SIE beta-lactamase reporter, IL-6 stimulated, 5 h; at 17.2 µM (top of the series) unless noted;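 note: ME-180 cervical cancer cells given 40 pM IL-6 alongside compound; SIE-controlled beta-lactamase reporter measured as 460/530 nm FRET emission ratio; % is set by controls: 0 for no effect and ±100 for the full control effect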
In short: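 Reporter line: ME-180 cervical carcinoma, SIE-beta-lactamase. Treatment: compound with 40 pM IL-6, 5 hrs, 37 C, in low-serum OPTI-MEM with 10 mM HEPES pH 7.3. Detection: 460/530 nm fluorescence.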

[3] = molecular target: Glucocorticoid receptor (Homo sapiens) (UniProt P04150); experiment: GR-GFP Redistribution (AID 450;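 active = compounds whose dose series gives a full or clear partial fitted curve of increased nuclear translocation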; note: potency is the fitted concentration of half-maximal effect)
Glucocorticoid receptor (Homo sapiens), sequence (P04150 whole entry, looked up): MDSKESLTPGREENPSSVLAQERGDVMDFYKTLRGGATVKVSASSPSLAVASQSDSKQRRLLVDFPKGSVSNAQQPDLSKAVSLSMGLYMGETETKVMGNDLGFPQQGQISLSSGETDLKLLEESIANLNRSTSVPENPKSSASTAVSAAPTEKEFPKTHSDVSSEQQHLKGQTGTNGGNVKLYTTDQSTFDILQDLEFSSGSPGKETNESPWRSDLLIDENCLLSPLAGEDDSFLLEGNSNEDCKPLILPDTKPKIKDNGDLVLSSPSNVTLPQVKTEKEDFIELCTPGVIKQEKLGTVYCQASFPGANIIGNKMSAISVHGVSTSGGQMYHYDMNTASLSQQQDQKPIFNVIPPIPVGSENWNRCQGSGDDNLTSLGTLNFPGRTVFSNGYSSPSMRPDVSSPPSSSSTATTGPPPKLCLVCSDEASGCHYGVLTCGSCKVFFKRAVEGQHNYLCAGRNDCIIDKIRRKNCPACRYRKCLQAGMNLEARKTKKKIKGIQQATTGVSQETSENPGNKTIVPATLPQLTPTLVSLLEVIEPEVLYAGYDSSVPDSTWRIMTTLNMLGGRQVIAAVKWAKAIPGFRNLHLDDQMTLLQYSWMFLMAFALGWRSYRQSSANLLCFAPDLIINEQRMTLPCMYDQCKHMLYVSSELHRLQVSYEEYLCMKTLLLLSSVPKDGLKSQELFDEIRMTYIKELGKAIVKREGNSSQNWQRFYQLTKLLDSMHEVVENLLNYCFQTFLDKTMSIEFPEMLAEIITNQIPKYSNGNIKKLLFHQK

CC(=O)Nc1ccc(-c2cc3ccccc3o2)cc1
inactive: activity change, negative = inhibition [1] -10.3% | activity, negative = inhibition [2] -0.606% | Potency [3] > 20.6 µM

OCCNc1nc(-c2ccccc2)c2ccccc2n1
inactive: activity change, negative = inhibition [1] -11.6% | activity, negative = inhibition [2] -4.38% | Potency [3] > 20.6 µM

Clc1ccc(-c2nnc3sc(Cc4cccs4)nn23)c(Cl)c1
inactive: activity change, negative = inhibition [1] -25% | activity, negative = inhibition [2] 12.6% | Potency [3] > 20.6 µM

Cn1c(=O)c2c(nc(NCc3ccco3)n2Cc2ccc(Cl)cc2Cl)n(C)c1=O
inactive: activity change, negative = inhibition [1] 4.86% | activity, negative = inhibition [2] -17.6% | Potency [3] > 20.6 µM

CCOc1ccc(N2C(=O)CC(N)C2=O)cc1 (centres undefined)
inactive: activity change, negative = inhibition [1] -19.2% | activity, negative = inhibition [2] -5.4% | Potency [3] > 20.6 µM

Cc1cc(C)n(CC2CC(=O)N(c3ccc(F)c(Cl)c3)C2=O)n1 (centres undefined)
inactive: activity change, negative = inhibition [1] -5.28% | activity, negative = inhibition [2] -2.55% | Potency [3] > 20.6 µM

CCOc1nc(SCCOc2ccc(C)cc2)nc(N(C)C)n1
inactive: activity change, negative = inhibition [1] -8.15% | activity, negative = inhibition [2] -4.82% | Potency [3] > 20.6 µM

CC(C)Sc1nnc2n(CCc3ccccc3)c(=O)c3c4c(sc3n12)COC(C)(C)C4
inactive: activity change, negative = inhibition [1] -19.5% | activity, negative = inhibition [2] -3.01% | Potency [3] > 20.6 µM

CC(C)Cn1nc(NC(=O)C(C)(C)C)c2cc3ccccc3nc21
inactive: activity change, negative = inhibition [1] -20.3% | activity, negative = inhibition [2] -6.46% | Potency [3] > 20.6 µM

COC(=O)c1sc2nc(N3CCCCC3)c3c(c2c1N)CC(C)(C)N(C)C3
inactive: activity change, negative = inhibition [1] 21% | activity, negative = inhibition [2] 9.93% | Potency [3] > 20.6 µM

COc1ccc(C(=O)Nc2cccnc2)cc1C(=O)Nc1cccnc1
inactive: activity change, negative = inhibition [1] 3.61% | activity, negative = inhibition [2] -4.76% | Potency [3] > 20.6 µM

CC(C)OC(=O)C(C#N)c1nc2ccccc2nc1N1CCN(Cc2ccc3c(c2)OCO3)CC1 (centres undefined)
inactive: activity change, negative = inhibition [1] -10.5% | activity, negative = inhibition [2] -12.7% | Potency [3] > 20.6 µM

CCCCCCn1cc(C(=O)O)c(=O)c2ccccc21
inactive: activity change, negative = inhibition [1] -9% | activity, negative = inhibition [2] 8.19% | Potency [3] > 20.6 µM

Cc1cccn2c(=O)c3cc(C(N)=S)c(=N)n(CCCOC(C)C)c3nc12
inactive: activity change, negative = inhibition [1] -0.111% | activity, negative = inhibition [2] 13.3% | Potency [3] > 20.6 µM

CCOC(=O)C1CCN(c2nc3ccccc3nc2C(C#N)C(=O)OC(C)COC)CC1 (centres undefined)
inactive: activity change, negative = inhibition [1] -6.33% | activity, negative = inhibition [2] -12.7% | Potency [3] > 20.6 µM

CCOC(=O)c1c2c(c(=S)n(-c3ccccc3)c1N)CCC2
inactive: activity change, negative = inhibition [1] -21.8% | activity, negative = inhibition [2] -15.9% | Potency [3] > 20.6 µM

COc1ccc(Nc2oc(-c3cccs3)nc2C#N)cc1
inactive: activity change, negative = inhibition [1] -23.7% | activity, negative = inhibition [2] -1.34% | Potency [3] > 20.6 µM

CC1(C)Cc2c(sc3c2C2=NCCN2C=N3)CO1
inactive: activity change, negative = inhibition [1] 12.7% | activity, negative = inhibition [2] 1.72% | Potency [3] > 20.6 µM

CCOC(=O)N1CC=C2C(C#N)=C(N)C(C#N)(C#N)[C@H](c3cccs3)[C@H]2C1
inactive: activity change, negative = inhibition [1] 6.03% | activity, negative = inhibition [2] -16% | Potency [3] > 20.6 µM

Cc1cc(Nc2ccc3ccccc3c2)n2ncnc2n1
inactive: activity change, negative = inhibition [1] 16.7% | activity, negative = inhibition [2] -6.76% | Potency [3] > 20.6 µM

C=CCOn1c(=O)c(-c2cc3ccccc3o2)[n+]([O-])c2ccccc21
inactive: activity change, negative = inhibition [1] -28.9% | activity, negative = inhibition [2] -8.42% | Potency [3] > 20.6 µM

C=CCOc1ccc(/C(O)=C2\C(=O)C(=O)N(CCN(C)C)C2c2cccs2)cc1 (centres undefined)
inactive: activity change, negative = inhibition [1] -5.42% | activity, negative = inhibition [2] -3.79% | Potency [3] > 20.6 µM

CCCCCc1ccc(-c2ccc(=O)[nH]n2)cc1
inactive: activity change, negative = inhibition [1] 7.59% | activity, negative = inhibition [2] 13.6% | Potency [3] > 20.6 µM

CN(Cc1c(O)ccc2c1oc(=O)c1ccccc12)C1CCCCC1
inactive: activity change, negative = inhibition [1] 2.27% | activity, negative = inhibition [2] 4.77% | Potency [3] > 20.6 µM

CCN(CC)c1ccc(C2Nc3cccc4cccc(c34)N2)c(O)c1
inactive: activity change, negative = inhibition [1] -17.3% | activity, negative = inhibition [2] -17.7% | Potency [3] > 20.6 µM

C1CCCN(CCCCN2CCCCCC2)CC1
inactive: activity change, negative = inhibition [1] 3.84% | activity, negative = inhibition [2] 16% | Potency [3] > 20.6 µM

CCC1(C)Cc2c(sc3c2c(=O)n(C)c2nnc(SCC(=O)c4ccc(Cl)cc4)n32)CO1 (centres undefined)
inactive: activity change, negative = inhibition [1] -5.39% | activity, negative = inhibition [2] -5.38% | Potency [3] > 20.6 µM

CCOC(=O)COn1c(=O)c(-c2ccco2)[n+]([O-])c2ccccc21
inactive: activity change, negative = inhibition [1] -20.1% | activity, negative = inhibition [2] 12.3% | Potency [3] > 20.6 µM

COC(=O)c1ccc(C2C(C(=O)c3cc4ccccc4o3)=C(O)C(=O)N2CCCN(C)C)cc1 (centres undefined)
inactive: activity change, negative = inhibition [1] -0.991% | activity, negative = inhibition [2] -11.4% | Potency [3] > 20.6 µM

CCCc1nc(N2CCOCC2)c(C#N)c2c1CCCC2
inactive: activity change, negative = inhibition [1] -22% | activity, negative = inhibition [2] -12.3% | Potency [3] > 20.6 µM

CCC(=O)Nc1nc2ccccc2n1Cc1ccccc1C
inactive: activity change, negative = inhibition [1] 28.7% | activity, negative = inhibition [2] 2.77% | Potency [3] > 20.6 µM

CN(CC(O)COc1ccc(OCC(O)CN(C)C2CCCCC2)cc1)C1CCCCC1 (centres undefined)
inactive: activity change, negative = inhibition [1] 11.3% | activity, negative = inhibition [2] 12.2% | Potency [3] > 20.6 µM

CNC(=O)Nc1cccc(NC(=O)NC)n1
inactive: activity change, negative = inhibition [1] 13% | activity, negative = inhibition [2] 0.623% | Potency [3] > 20.6 µM

CCN(CC)CCCn1c(C)cc2c(c1=O)C(c1ccccc1)C(C#N)=C(N)O2 (centres undefined)
inactive: activity change, negative = inhibition [1] 1.7% | activity, negative = inhibition [2] 2.65% | Potency [3] > 20.6 µM

CC(=O)c1cc(CN2CCCCC2)cc(OC(C)C)c1
inactive: activity change, negative = inhibition [1] 15.3% | activity, negative = inhibition [2] 13.1% | Potency [3] > 20.6 µM

N=c1c(C(=O)NCc2ccccc2)cc2c(=O)n3ccccc3nc2n1Cc1ccco1
inactive: activity change, negative = inhibition [1] -5.29% | activity, negative = inhibition [2] 19.8% | Potency [3] > 20.6 µM

CN1C2C=C3C(C#N)=C(N)C(C#N)(C#N)[C@@H](c4ccc(Cl)cc4)[C@@H]3C1CC2 (some centres undefined)
inactive: activity change, negative = inhibition [1] -8.82% | activity, negative = inhibition [2] 5.5% | Potency [3] > 20.6 µM

COc1ccc(Cn2c(=O)c3c(nc(NCCO)n3C)n(C)c2=O)cc1
inactive: activity change, negative = inhibition [1] 1.13% | activity, negative = inhibition [2] -24.4% | Potency [3] > 20.6 µM

CC1(C)Cc2nc3sc4c(N(CCO)CCO)ncnc4c3cc2CO1
inactive: activity change, negative = inhibition [1] 1.68% | activity, negative = inhibition [2] -5.3% | Potency [3] > 20.6 µM

CCCCCSc1nc(N2CCOCC2)c2c(c1C#N)CC(C)(C)OC2
inactive: activity change, negative = inhibition [1] -13.1% | activity, negative = inhibition [2] 9.95% | Potency [3] > 20.6 µM

CC(C)c1nc2sc3c(c2c(=O)o1)CCCC3
inactive: activity change, negative = inhibition [1] -7.93% | activity, negative = inhibition [2] 2.63% | Potency [3] > 20.6 µM

Cc1cccc(OCC(=O)N2CCC(N3CCCCCC3)CC2)c1
inactive: activity change, negative = inhibition [1] 4.73% | activity, negative = inhibition [2] 5.82% | Potency [3] > 20.6 µM

Nc1nc2n(n1)C(c1cccs1)CC(c1ccc(F)cc1)N2 (centres undefined)
inactive: activity change, negative = inhibition [1] 5.72% | activity, negative = inhibition [2] 1.08% | Potency [3] > 20.6 µM

CC(C)C(=O)N1CCN(c2nc(-c3ccccc3)c3c(c2C#N)CC(C)(C)OC3)CC1
inactive: activity change, negative = inhibition [1] -2.44% | activity, negative = inhibition [2] 9.79% | Potency [3] > 20.6 µM

C=CCn1c(SCC#N)nc2c(c1=O)C(C)(C)Cc1ccccc1-2
inactive: activity change, negative = inhibition [1] -2.85% | activity, negative = inhibition [2] -1.93% | Potency [3] > 20.6 µM

CC1(C)Cc2c(C#N)c(OCC(=O)c3ccccc3)nc(-c3ccoc3)c2CO1
inactive: activity change, negative = inhibition [1] 20.6% | activity, negative = inhibition [2] 12.9% | Potency [3] > 20.6 µM

CCCCCNC(=O)C(C#N)c1nc2ccccc2nc1N1CC(C)OC(C)C1 (centres undefined)
inactive: activity change, negative = inhibition [1] -18.2% | activity, negative = inhibition [2] -11.4% | Potency [3] > 20.6 µM

COc1cc2[nH]c3c(=O)n(CCN(C(C)C)C(C)C)cnc3c2cc1OC
inactive: activity change, negative = inhibition [1] -1.5% | activity, negative = inhibition [2] 6.66% | Potency [3] > 20.6 µM

C(=N\n1cnnc1)/c1ccccn1
inactive: activity change, negative = inhibition [1] 1.5% | activity, negative = inhibition [2] 7.02% | Potency [3] > 20.6 µM

Nc1c2c(nc3ccccc13)N(C1CCCCC1)CC2
inactive: activity change, negative = inhibition [1] 13.8% | activity, negative = inhibition [2] 16.7% | Potency [3] > 20.6 µM

COc1cc(-c2nn3c(-c4cccnc4)nnc3s2)cc(OC)c1OC
inactive: activity change, negative = inhibition [1] -0.374% | activity, negative = inhibition [2] -7.44% | Potency [3] > 20.6 µM

Cc1cccc(OCCN2CSC(=S)N(C)C2)c1
inactive: activity change, negative = inhibition [1] -16.7% | activity, negative = inhibition [2] -7.42% | Potency [3] > 20.6 µM

C=CCn1c(=O)c(C(=O)NCCN(CC)CC)c(O)c2ccccc21
inactive: activity change, negative = inhibition [1] 14.7% | activity, negative = inhibition [2] 8.32% | Potency [3] > 20.6 µM

c1ccc2c(N3CCCCC3)nc(N3CCCCC3)nc2c1
inactive: activity change, negative = inhibition [1] 21.1% | activity, negative = inhibition [2] -3.49% | Potency [3] > 20.6 µM

N#Cc1nc(COc2ccc(Br)cc2)oc1N1CCN(Cc2ccccc2)CC1
inactive: activity change, negative = inhibition [1] -15.5% | activity, negative = inhibition [2] 8.74% | Potency [3] > 20.6 µM

CCCCNC(=O)c1c(N)n(/N=C/c2cccnc2)c2nc3ccccc3nc12
inactive: activity change, negative = inhibition [1] -12% | activity, negative = inhibition [2] 16.8% | Potency [3] > 20.6 µM

CCOC(=O)CSc1nnc2n(C3CCCCC3)c(=O)c3c4c(sc3n12)CCCC4
inactive: activity change, negative = inhibition [1] -9.49% | activity, negative = inhibition [2] -21.4% | Potency [3] > 20.6 µM

COc1cccc(CNc2ncc(Br)cc2Br)c1O
inactive: activity change, negative = inhibition [1] -6.72% | activity, negative = inhibition [2] -21.8% | Potency [3] > 20.6 µM

From PubChem BioAssay (NCATS)
